Screening data as filed in PubChem BioAssay.
TMEM16A act – mouse TMEM16A channel activation, primary screen. Q8BHY3. HEK293 TMEM16A/YFP-H148Q/I152L, iodide quench fluorescence; active compounds read low. B-score at 10 µM. 340,000 tested, 0.3% active. AID 623877;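 active means fluorescence-ratio B-score plate-corrected deviation score at least 3 library SD below zero, with starting fluorescence score within 5 deviations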;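 further: channel opened by trigger with iodide after compound preincubation; score built on the fluorescence ratio of max minus min over baseline; more negative score means more quench and so TMEM16A activation or potentiation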
Kir21 inh – blocks the mouse Kir2.1 inward-rectifier potassium channel; HEK293-Kir2.1, FluxOR thallium flux fluorescence; active compounds read low; B-score at 10 µM; 310,000 tested, 0.85% active; AID 1672;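 active means fluorescence ratio B-score at or below minus 3 SD of library scores, with starting-brightness B-score within 2 SD, cut at about -4.2 in these data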;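 further: channel flux triggered by added potassium and thallium sulfate stimulus; B-score of peak minus minimum fluorescence over baseline after thallium stimulus; more negative B-score means stronger Kir2.1 block with less thallium influx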
Target sequence (P35561 whole entry, looked up): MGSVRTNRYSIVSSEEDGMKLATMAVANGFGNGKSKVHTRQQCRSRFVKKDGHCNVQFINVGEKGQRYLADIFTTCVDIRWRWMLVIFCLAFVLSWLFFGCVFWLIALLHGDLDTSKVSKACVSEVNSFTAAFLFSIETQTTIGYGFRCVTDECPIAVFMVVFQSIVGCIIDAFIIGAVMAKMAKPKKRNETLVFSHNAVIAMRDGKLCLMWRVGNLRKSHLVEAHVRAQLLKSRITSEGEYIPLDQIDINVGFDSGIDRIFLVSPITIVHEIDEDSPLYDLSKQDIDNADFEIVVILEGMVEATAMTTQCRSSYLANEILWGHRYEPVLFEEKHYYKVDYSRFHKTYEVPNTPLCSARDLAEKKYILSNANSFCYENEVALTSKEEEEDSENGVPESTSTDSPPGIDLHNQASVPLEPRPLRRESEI
KCNK9 inh – inhibitors of human KCNK9 two-pore domain potassium channel; Q9NPC2; HEK293 KCNK9, FluxOR thallium flux fluorescence; active compounds read low; B-score at 10 µM; 310,000 tested, 1.2% active;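 active means ratio B-score over 3 SD below the library mean, with starting fluorescence within 5 SD of its mean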;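 further: negative B-score means less thallium flux so channel inhibition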
KCNK3 inh – human KCNK3 channel inhibition, primary screen | O14649 | 340,000 tested, 0.84% active | B-score at 10 µM | CHO-KCNK3 thallium flux, FluxOR fluorescence; active compounds read low;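 active means B-score under library mean minus 4 SD, starting fluorescence ratio at most library mean plus 5 SD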;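 further: more negative B-score means stronger inhibition of thallium flux through KCNK3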
ANO1 block – mouse TMEM16A channel inhibition, primary screen | Q8BHY3 | HEK293 TMEM16A/YFP iodide influx fluorescence, ionomycin | normalized B-score (activity score, 25-100; higher = stronger inhibition) at 10 µM | 310,000 tested, 1.2% active | AID 588511;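 active means ratio plate-corrected score three or more library SD toward inhibition, starting fluorescence score within five deviations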;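 further: score derived from kinetic fluorescence span divided by baseline fluorescence per well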
KCNK9 block conf – human KCNK9 inhibitor confirmation | shares compounds with KCNK9 inh | HEK293 KCNK9 cells, FluxOR thallium flux fluorescence | inhibition, % at 10 µM | 4,900 tested, 43% active | AID 492992;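 active means thallium signal inhibited by more than 5 SD of the compound-free buffer control wells, on both duplicate plates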;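 further: 0% = assay buffer control wells without compound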
Kir21 sel – tests whether KCNK9 modulators also affect mouse Kir2.1; shares compounds with KCNK9 inh; Kir2.1 cells, FluxOR thallium flux fluorescence; inhibition, % at 10 µM; 4,900 tested, 4% active; AID 492993;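 active means thallium signal drop more than 5 SD beyond the mean of the no-compound control wells, seen in both duplicate plates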;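 further: signal is fluorescence rise after thallium addition divided by baseline fluorescence; plate controls were assay buffer only for no effect and full block by chlorpromazine control for full effect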
HEK293 Tl ctr – non-induced cell nonspecific activity of KCNK9 modulators; 4,900 tested, 40% active; non-induced KCNK9-HEK293, FluxOR thallium flux; inhibition, % at 10 µM; shares compounds with KCNK9 inh;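 active means thallium signal drop beyond 5 SD of the untreated control mean, on both duplicate plates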;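 further: plate controls were buffer only IC0 wells for no effect and SID17386958 at its maximal inhibitory level for full effect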
TMEM16A reconf – TMEM16A (mouse) chloride channel inhibition, re-confirmation; shares compounds with ANO1 block; 2,300 tested, 39% active; inhibition, % at 10 µM; HEK293 TMEM16A/YFP-H148Q, iodide quench fluorescence; ionomycin added to raise cell calcium;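 active means mean duplicate percent inhibition, scaled so buffer wells are 0 and the reference blocker 100, over three buffer SD above buffer mean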
HEK293 Ca mobil – calcium mobilization counter-screen hit for TMEM16A inhibitor series; AID 652231; 2,300 tested, 2% active; TMEM16A/YFP HEK293, Fluo4 calcium mobilization; shares compounds with ANO1 block; calcium response (% of ionomycin), % at 10 µM;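 active means duplicate-averaged calcium signal over 20% of the ionomycin maximum, relative to buffer baseline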;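 further: each well's signal is peak minus trough fluorescence divided by its pre-addition baseline; 0% = buffer wells and 100% = ionomycin wells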
Parental YFP cnt – acts in parental YFP-HEK293 cells lacking TMEM16A, counter-screen; 2,300 tested, under 10 active; iodide YFP quench, ionomycin; shares compounds with ANO1 block; YFP ratio F(max-min)/F0 at 10 µM;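 active means yellow fluorescent protein signal ratio exceeding the buffer control mean by over 5 SD of those controls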;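 further: ratio is mean of duplicate wells from kinetic YFP trace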
ClC-1 inh – blocks the rat ClC-1 voltage-dependent chloride channel | AID 652236 | shares compounds with ANO1 block | 2,300 tested, under 10 active | ratio percent, % at 10 µM | CHO ClC-1-YFP, iodide influx fluorescence quench; iodide control reads 0, buffer control 100;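 active means duplicate-mean ratio percent above the mean of iodide-only control wells, which defines zero, plus 5 of their SD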;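 further: higher percent means stronger block of ClC-1 iodide influx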
KCNK3 confirm – human KCNK3 channel inhibition, confirmation assay. shares compounds with KCNK3 inh. CHO-KCNK3 thallium flux, FluxOR fluorescence; 0% buffer, 100% carvedilol maximal block. ratio percent of control, % at 10 µM. 2,400 tested, 99% active. AID 651638;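 active means ratio percent of control, averaged over triplicates, above buffer control mean plus 5 SD, cut at about 64% in these data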;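 further: ratio is the fluorescence rise from min to max over baseline after thallium stimulus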
KCNK3 uninduced – counter-screen for KCNK3 inhibitors: effect in non-induced cells; thallium flux ratio (lower = more inhibition) at 10 µM; 2,400 tested, 40% active; shares compounds with KCNK3 inh; non-induced KCNK3 parental cells, FluxOR thallium flux; active compounds read low; AID 651747;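 active means thallium flux ratio, averaged over three wells, more than 5 SD below the buffer control mean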;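 further: host cells are CHO cells without KCNK3 induction; ratio is peak minus trough fluorescence over baseline then normalized to buffer controls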
* hit, by the source's call. This is a sample that favours compounds with a hit; in the whole collection about 3.5% have one here.

For CN1CCc2c(sc(N)c2C(N)=O)C1 the results were TMEM16A act inactive, Kir21 inh 0.2, KCNK9 inh inactive, KCNK3 inh inactive and ANO1 block inactive.
Screening CCN1c2ccccc2-c2nc3ccccc3n2C1c1ccco1 (stereo not drawn) returned TMEM16A act inactive, Kir21 inh -6.37*, KCNK9 inh -9.12*, KCNK3 inh -9.24*, ANO1 block inactive, KCNK9 block conf 40.0%*, Kir21 sel 28.5%*, HEK293 Tl ctr 44.0%*, KCNK3 confirm 128.3* and KCNK3 uninduced 0.14*.
Screening COc1ccccc1OCCCOc1c(Cl)cc(C)cc1Cl returned TMEM16A act inactive, Kir21 inh -1.4, KCNK9 inh inactive, KCNK3 inh inactive and ANO1 block inactive.
Screening COc1ccccc1NC(=O)c1ccc(COc2ccccc2Br)o1 returned TMEM16A act inactive, Kir21 inh -1.56, KCNK9 inh -13.3*, KCNK3 inh -9.97*, ANO1 block inactive, KCNK9 block conf 56.0%*, Kir21 sel inactive, HEK293 Tl ctr 42.5%*, KCNK3 confirm 129.7* and KCNK3 uninduced 0.154*.
CCc1ccc(CN(C)C(=O)c2cc(COc3cccc4cnccc34)on2)cc1 was read as TMEM16A act inactive, Kir21 inh 1.64, KCNK9 inh -10.1*, KCNK3 inh -13.8*, ANO1 block 100*, KCNK9 block conf inactive, Kir21 sel inactive, HEK293 Tl ctr inactive, TMEM16A reconf 22.0%*, HEK293 Ca mobil inactive, Parental YFP cnt -1.26, ClC-1 inh -22.0, KCNK3 confirm 126.7* and KCNK3 uninduced 0.147*.
N#CC(c1ccc(F)cc1)c1ccc(C(=O)c2ccc(F)cc2)cc1 (stereo not drawn) was read as TMEM16A act inactive, Kir21 inh -1.56, KCNK9 inh -9.72*, KCNK3 inh -10.2*, ANO1 block 100*, KCNK9 block conf 49.0%*, Kir21 sel inactive, HEK293 Tl ctr 34.0%*, TMEM16A reconf 27.5%*, HEK293 Ca mobil inactive, Parental YFP cnt -0.875, ClC-1 inh -14.0, KCNK3 confirm 120.0* and KCNK3 uninduced inactive.
Screening COc1cccc(CC2(CO)CCCN(Cc3ccc(OC)c(C)c3OC)C2)c1 (stereo not drawn) returned TMEM16A act inactive, Kir21 inh -0.9, KCNK9 inh inactive, KCNK3 inh inactive, ANO1 block inactive, KCNK9 block conf inactive, Kir21 sel inactive and HEK293 Tl ctr inactive.
